# Compound activity from PubChem BioAssay.
# Shown is part of a subset that was picked to be rich in hits.
# Methyltransferases – Primary Screen for Target Class Profiling of Small Molecule Inhibitors of Methyltransferases; purified enzyme, MTase-Glo SAH luminescence; stronger effect = lower value; calls only at 40 µM; actives 3.9% (n = 25,000); call rule not given here
#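 Each enzyme was assayed with SAM and its substrate. SAH formation detected by MTase-Glo luminescence; single-point 40 uM screen[…].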
# Calls only; n = inactive; + = active, no number; ! = not confirmed by another sample.
SMILES,Methyltransferases
CCCCOc1ccc(C(=O)Nc2ccc(F)cc2F)cc1,n
CC(C)CNC(=O)c1ccc2c(=O)n(CC(C)C)c3nn(Cc4ccc(F)cc4)c(=O)n3c2c1,n
CC(C)Cn1c(=O)c2ccc(C(=O)NC(C)C)cc2n2c(=O)n(CC(=O)N(C)c3ccc(F)cc3)nc12,n
CC1(C(=O)NC2CCCCCCC2)Cn2c(ccc2-c2ccccc2)C(=O)N1CCN1CCOCC1 (configuration not stated),n
C=CCn1c(=O)c2ccc(C(=O)NC(C)C)cc2n2c(=O)n(CC(=O)NC3CCCC3)nc12,n
Cc1cccc([C@H]2Nc3ccc(S(=O)(=O)Nc4cc(C)ccc4C)cc3[C@H]3C=CC[C@H]32)c1,n
CN(Cc1ccc(C(=O)O)cc1)c1ccc(OCc2c(-c3c(Cl)cccc3Cl)noc2C2CC2)nc1C(F)(F)F,+
C=C[C@](C)(CC/C=C(\C)C(=O)O)O[C@@H]1OC[C@H](O)[C@H](O)[C@H]1O,+
CN1C(=O)c2cc(NC(=O)c3ccccc3Cl)ccc2N2CCN=C12,n
CCN(CC)CCCC(C)Nc1c2ccc(Cl)cc2nc2ccc(OC)cc12 (configuration not stated),+!
CCOC(=O)Cc1ccc(NC(=O)N2CCn3cccc3C2C)cc1 (configuration not stated),n
Cc1ccc(CCNC(=O)CCCc2nnc3n4nc(-c5ccccc5)nc4c4ccccc4n23)cc1,n
CCc1ccccc1NC(=O)N1CCn2cccc2C1C(C)C (configuration not stated),n
CCc1cc2c(cc3n2CC(C)(C(=O)NC2CCCCC2)N(c2cccc(OC)c2)C3=O)s1 (configuration not stated),n
CN1C(=O)c2cc(C(=O)NCCc3cccs3)nn2CC1(C)C(=O)NC1CCCCC1 (configuration not stated),n
CCC(C)NC(=O)c1ccc2c(=O)n(C)c3nnc(SCC(=O)NC4CCCCC4)n3c2c1 (configuration not stated),n
COc1cc(OC)cc(N2C(=O)c3ccc(-c4ccco4)n3CC2(C)C(=O)NC2CCCC2)c1 (configuration not stated),n
C=CC(=O)Nc1cccc(Nc2nc(Nc3ccc(OCCOC)cc3)ncc2F)c1,+
CCC(C)NC(=O)c1ccc2c(=O)n(C)c3nn(CC(=O)Nc4ccc(C)cc4Cl)c(=O)n3c2c1 (configuration not stated),n
CC1(C(=O)NC2CCCCCC2)Cn2c(cc3ccccc32)C(=O)N1CC1CCCO1 (configuration not stated),n
CCOc1cc2ncc(C#N)c(Nc3ccc(OCc4ccccn4)c(Cl)c3)c2cc1NC(=O)/C=C/CN(C)C,n
O=C(CCc1nnc2n(CCc3ccccc3)c(=O)c3ccccc3n12)NCCc1ccccc1,n
Cc1ccc2n1CCN(C(=O)Nc1ccccc1F)C2C(C)C (configuration not stated),n
O=C(Cn1c(=O)oc2cc(S(=O)(=O)N3CCCC3)ccc21)N1CCC(Cc2ccccc2)CC1,n
NC1(Cc2ccc(Cl)cc2)CCN(c2ncnc3[nH]ccc23)CC1,+
SMILES,Methyltransferases
CCCSCCCN1C(=O)c2cc3ccc(OC)cc3n2CC1(C)C(=O)NC1CCCCC1 (configuration not stated),n
COc1cccc(CN2C(=O)c3nc4ccccc4n3CC2(C)C(=O)NC2CCCCC2C)c1 (configuration not stated),n
Cc1ccc(Cl)cc1N1CCN(S(=O)(=O)c2cccc(-c3nc(-c4ccccc4)no3)c2)CC1,n
COCCOc1ccc2c(c1)ncn2-c1ccc2cccc(N3CCC(N)CC3)c2n1,+
CCOc1ccc(CN2C(=O)c3cc4ccccc4n3CC2(C)C(=O)NC2CCCCC2)cc1 (configuration not stated),n
CCCCNC(=O)C1CCc2sc(C(=O)N3CCCCC3)cc2C1 (configuration not stated),n
CCN1C(=O)c2cc(C(=O)N3CCN(c4cc(Cl)ccc4C)CC3)nn2CC1(C)C(=O)NC1CCCC1 (configuration not stated),n
CC(C)N(CCC(=O)c1ccc2ccccc2c1)Cc1ccccc1,+!
COc1ccc2c(c1)CC(NS(=O)(=O)c1ccc(C)cc1)CO2 (configuration not stated),n
CCOc1ccc(CN2C(=O)c3nc4ccccc4n3CC2(C)C(=O)NC2CCCCC2)cc1 (configuration not stated),n
CCc1cc2c(cc3n2CC(C)(C(=O)NC2CCCCCC2)N(Cc2ccc(C)cc2)C3=O)s1 (configuration not stated),n
CCOC(=O)c1cc2n(n1)CC(C)(C(=O)NCc1ccccc1)N(Cc1ccc(C)cc1)C2=O (configuration not stated),n
CC(C)c1cc(CNc2nc(Nc3cc(C4CC4)[nH]n3)cc(N3CCN(C)CC3)n2)on1,+
CCc1cc2c(cc3n2CC(C)(C(=O)NC2CCCCC2)N(CCN2CCOCC2)C3=O)s1 (configuration not stated),n
CCOCCCNC(=O)c1cc2c(=O)[nH]c(-c3ccccc3)cn2n1,n
COc1ccccc1CNC(=O)C1(C)Cn2c(cc3ccccc32)C(=O)N1CCc1ccc(OC)c(OC)c1 (configuration not stated),n
CCOc1cc2ncc(C#N)c(Nc3ccc(F)c(Cl)c3)c2cc1NC(=O)/C=C/CN(C)C,+
Cc1ccc(CCNC(=O)C2CCN(c3cc(C(F)(F)F)ncn3)CC2)cc1,n
CCOC(=O)c1cc2n(n1)CC(C)(C(=O)NC1CCCC1)N(c1ccccc1CC)C2=O (configuration not stated),n
CCCC1c2ccc(C)n2CCN1C(=O)Nc1ccc(C)c(C)c1 (configuration not stated),n
CCCN1C(=O)c2c(C(=O)NCc3cccc(OC)c3)ncn2CC1(C)C(=O)NCc1ccc(OC)cc1 (configuration not stated),n
CC(C)CCNC(=O)C1(C)Cn2nc(C(=O)NC3CCCCC3)cc2C(=O)N1C (configuration not stated),n
Cc1ccc(C)c(S(=O)(=O)c2nnn3c2nc(N2CCCC2)c2ccccc23)c1,n
COc1ccccc1Oc1ncccc1CNCc1c(F)cccc1Cl,n
CN1C(=O)c2cc(C(=O)NCCc3ccc(Cl)cc3)nn2CC1(C)C(=O)NC1CCCCCC1 (configuration not stated),n
SMILES,Methyltransferases
Cc1cccc(CCNC(=O)CCCc2nnc3n4nc(C)nc4c4ccccc4n23)c1,n
Cc1ccc(NC(=O)Cn2c(=O)oc3cc(S(=O)(=O)N4CCCC4)ccc32)cc1,n
CC1=NOC2(CCN(C(=O)c3ccccc3)C2)C1 (configuration not stated),n
COc1cccc(N2C(=O)NC(=NC3CCCC3)C23CCN(Cc2ccccc2)C3)c1 (configuration not stated),n
Cc1nc(CN(C)c2ncnc3ccc(-c4ccc5c(c4)OCO5)cc23)cs1,+
Cc1ccccc1N1C(=O)c2cc3sccc3n2CC1(C)C(=O)NC1CCC(C)CC1 (configuration not stated),n
CCC(C)N1C(=O)c2ccc(-c3ccco3)n2CC1(C)C(=O)NC1CCCCCC1 (configuration not stated),n
